{
  "source": "PubChem BioAssay (NCI)",
  "note": "The panel holds about 83,000 compounds, 20% with a hit somewhere; the sample as a whole holds those more often.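 The endpoint reported here, percent growth, reads 100 for growth as untreated, 0 for no net growth and -100 for all cells dead.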 A number with no mark means an inactive call. Activity calls are given as the source filed them. Rule for the calls: active = growth percent below 10; inactive = the rest.",
  "data": [
    {"test_system": "OVCAR-8 ovarian", "assay": "NCI-60 one-dose screen, 48 h (100 = growth as untreated, 0 = no growth, -100 = all killed)", "settings": "10 µM", "values": [
      {"smiles": "C=CCN(CC=C)C(=O)[C@H](CC)[C@@H]1CC[C@@H](C)[C@@H]([C@H](C)[C@@H](O)[C@@H](C)C(=O)[C@H](CC)C2O[C@]3(C=C[C@@H](O)[C@]4(CC[C@@](C)([C@H]5CC[C@](O)(CC)[C@H](C)O5)O4)O3)[C@H](C)C[C@@H]2C)O1", "note": "(stereo not given in full)", "growth": "16%"},
      {"smiles": "O=C1CCn2c1c(O)c1ccccc1c2=O", "growth": "103%"},
      {"smiles": "COc1ccc(-c2cc(-c3ccccc3)nc(SCCCCCCC(=O)NO)n2)cc1", "growth": "43.7%"},
      {"smiles": "Cc1ccc(NC(=S)NNC(=S)Nc2ccc(C)cc2)cc1", "growth": "76%"},
      {"smiles": "c1cncc(-c2csc(-c3c[nH]c4ccccc34)n2)c1", "growth": "95.8%"},
      {"smiles": "CN(C)CCOc1cccc(-c2nc3sccn3c2-c2ccnc(S(C)(=O)=O)n2)c1", "growth": "100%"},
      {"smiles": "CC(C)(C)c1ccc(S(=O)(=O)N[C@H]2CC[C@H]3[C@@H]4CCc5cc(OS(=O)(=O)O)ccc5[C@H]4CC[C@]23C)cc1", "growth": "52.1%"},
      {"smiles": "Nc1nccc(OCCO)n1", "growth": "109%"},
      {"smiles": "CC(C)c1ccc(C(C)C(=O)N(CC2=C(C(C)c3ccccn3)c3ccccc3C2)C(C)C)cc1", "note": "(stereo not given)", "growth": "46.6%"},
      {"smiles": "Cc1c2cnccc2c(C)c2c1c1cc(O)ccc1n2C(C)C", "growth": "7.98% (active)"},
      {"smiles": "CCc1ccc(C2=NN(c3ccc(S(C)(=O)=O)cc3)C(=O)CC2)cc1", "growth": "39.1%"},
      {"smiles": "COc1cc2c(cc1NC(=O)C(Cl)Cl)-c1ccc(NC(=O)C(Cl)Cl)cc1C2", "growth": "-22.8% (active)"},
      {"smiles": "COc1cc(/C=C2\\CCCC3=C2NC(N)=NC3c2cc(OC)c(OC)c(OC)c2)cc(OC)c1OC", "note": "(stereo not given)", "growth": "-35.8% (active)"},
      {"smiles": "COc1ccc(-c2nn(-c3cccc(Cl)c3)cc2-c2cc(-c3ccccc3)[nH]c(=O)c2C#N)cc1", "growth": "26.3%"},
      {"smiles": "CC(C)(C)OC(=O)N1CCc2c(sc3ncnc(N/N=C/c4ccccc4Br)c23)C1", "growth": "71.6%"},
      {"smiles": "COc1ccc(-c2nn(-c3cccc(Cl)c3)cc2-c2nc(N)[nH]c(=O)c2C#N)cc1", "growth": "96.4%"},
      {"smiles": "COc1ccc(-c2cc(-c3ccc(Cl)cc3)nc(SCCCC(=O)NO)n2)cc1", "growth": "8.07% (active)"},
      {"smiles": "COc1ccc(-c2nn(-c3cccc(Cl)c3)cc2-c2c(C#N)c(=O)n3[nH]c(-c4ccccc4)nc3c2C#N)cc1", "growth": "110%"},
      {"smiles": "Cc1ccc(-n2c(C)nn3c(=O)c4c5c(sc4nc23)CN(C)CC5)cc1", "growth": "103%"},
      {"smiles": "CCn1c(CSc2nc3ccccc3c(=O)n2CCc2ccccc2)n[nH]c1=S", "growth": "89.7%"},
      {"smiles": "COc1cc2cc(Oc3ccc(NC(=O)Nc4ccc(Cl)c(Cl)c4)cc3)c(C)nc2cc1OC", "growth": "15%"},
      {"smiles": "CCOC(=O)c1sc2ncnc(Nc3ccc4c(cnn4C(=O)Nc4ccc(C)c(Cl)c4)c3)c2c1C", "growth": "102%"},
      {"smiles": "CN1CCc2c(sc3nc4n(-c5ccc(Cl)cc5)c(=O)[nH]n4c(=O)c23)C1", "growth": "93%"},
      {"smiles": "COc1cc2c3c(n(C4CCN(C)CC4)c(=O)c2cc1OC)-c1cc2c(cc1C3=O)OCO2", "growth": "19.4%"},
      {"smiles": "CCOC(=O)CSc1nc(-c2cc(OC)ccc2OC)cc(-c2ccc(OC)cc2)c1C#N", "growth": "82.4%"},
      {"smiles": "CC(C)N(CCOc1ccc(-c2nc3sccn3c2-c2ccnc(S(C)(=O)=O)n2)cc1)C(C)C", "growth": "90.6%"},
      {"smiles": "N#Cc1ccc(C(=O)CSc2nccc(Nc3ccc(C(=O)O)cc3)n2)cc1", "growth": "106%"},
      {"smiles": "O=C(CNc1nnc(-c2cccnc2SCc2ccccc2)s1)Nc1nc(Cl)cc(Cl)n1", "growth": "118%"},
      {"smiles": "COc1ccc(N(C)c2ncnc3occ(C)c23)cc1", "growth": "-21.9% (active)"},
      {"smiles": "COC(=O)C1OC1c1cc([N+](=O)[O-])ccc1OC", "note": "(stereo not given)", "growth": "105%"},
      {"smiles": "N#Cc1c(-c2ccc(Cl)cc2)cc(-c2cc(O)ccc2O)nc1N", "growth": "1.52% (active)"},
      {"smiles": "CN(C)CCN(Cc1ccccc1)c1ccc2ccccc2n1", "growth": "102%"},
      {"smiles": "COC(=O)c1c[nH]c2cc(OC(C)C)c(OC(C)C)cc2c1=O", "growth": "58.8%"},
      {"smiles": "C=C/C(C)=C/C[C@]1(C)[C@H](C)[C@@H](OC(=O)CCC)[C@H](O)[C@@]23C(=C[C@H](OC)C[C@@H]12)[C@@H](OC(=O)CCC)O[C@H]3OC(C)=O", "growth": "-60.4% (active)"},
      {"smiles": "O=C(Nc1cc([N+](=O)[O-])c2[nH]c(=O)c3ccccc3c2c1)C(F)(F)F", "growth": "77.2%"},
      {"smiles": "Nc1nc(Cl)nc2c1ncn2C1O[C@H](CO)[C@@H](O)[C@@H]1F", "note": "(stereo not given in full)", "growth": "27.1%"},
      {"smiles": "C#CC(C)(O)[C@@H]1C[C@H](CC(=O)O)C1(C)C", "note": "(stereo not given in full)", "growth": "112%"},
      {"smiles": "COc1ccc(-c2nn(-c3cccc(Cl)c3)cc2/C=C2\\NC(=S)N(c3ccc(Cl)cc3)C2=O)cc1", "growth": "21.9%"},
      {"smiles": "COc1ccc2c(c1)OC(N)=C(C#N)C2c1cc(OC)c(OC)c(OC)c1", "note": "(stereo not given)", "growth": "14.6%"},
      {"smiles": "IC(I)I", "growth": "107%"}
    ]},
    {"test_system": "OVCAR-5 ovarian", "assay": "NCI-60 one-dose screen, 48 h (100 = growth as untreated, 0 = no growth, -100 = all killed)", "settings": "10 µM", "values": [
      {"smiles": "C=CCN(CC=C)C(=O)[C@H](CC)[C@@H]1CC[C@@H](C)[C@@H]([C@H](C)[C@@H](O)[C@@H](C)C(=O)[C@H](CC)C2O[C@]3(C=C[C@@H](O)[C@]4(CC[C@@](C)([C@H]5CC[C@](O)(CC)[C@H](C)O5)O4)O3)[C@H](C)C[C@@H]2C)O1", "note": "(stereo not given in full)", "growth": "31.9%"},
      {"smiles": "O=C1CCn2c1c(O)c1ccccc1c2=O", "growth": "114%"},
      {"smiles": "COc1ccc(-c2cc(-c3ccccc3)nc(SCCCCCCC(=O)NO)n2)cc1", "growth": "58.2%"},
      {"smiles": "Cc1ccc(NC(=S)NNC(=S)Nc2ccc(C)cc2)cc1", "growth": "89.1%"},
      {"smiles": "c1cncc(-c2csc(-c3c[nH]c4ccccc34)n2)c1", "growth": "95.6%"},
      {"smiles": "CN(C)CCOc1cccc(-c2nc3sccn3c2-c2ccnc(S(C)(=O)=O)n2)c1", "growth": "97.3%"},
      {"smiles": "CC(C)(C)c1ccc(S(=O)(=O)N[C@H]2CC[C@H]3[C@@H]4CCc5cc(OS(=O)(=O)O)ccc5[C@H]4CC[C@]23C)cc1", "growth": "87.3%"},
      {"smiles": "Nc1nccc(OCCO)n1", "growth": "101%"},
      {"smiles": "CC(C)c1ccc(C(C)C(=O)N(CC2=C(C(C)c3ccccn3)c3ccccc3C2)C(C)C)cc1", "note": "(stereo not given)", "growth": "64.7%"},
      {"smiles": "Cc1c2cnccc2c(C)c2c1c1cc(O)ccc1n2C(C)C", "growth": "69.2%"},
      {"smiles": "CCc1ccc(C2=NN(c3ccc(S(C)(=O)=O)cc3)C(=O)CC2)cc1", "growth": "48.7%"},
      {"smiles": "COc1cc2c(cc1NC(=O)C(Cl)Cl)-c1ccc(NC(=O)C(Cl)Cl)cc1C2", "growth": "10.2%"},
      {"smiles": "COc1cc(/C=C2\\CCCC3=C2NC(N)=NC3c2cc(OC)c(OC)c(OC)c2)cc(OC)c1OC", "note": "(stereo not given)", "growth": "6.85% (active)"},
      {"smiles": "COc1ccc(-c2nn(-c3cccc(Cl)c3)cc2-c2cc(-c3ccccc3)[nH]c(=O)c2C#N)cc1", "growth": "94.1%"},
      {"smiles": "CC(C)(C)OC(=O)N1CCc2c(sc3ncnc(N/N=C/c4ccccc4Br)c23)C1", "growth": "78.3%"},
      {"smiles": "COc1ccc(-c2nn(-c3cccc(Cl)c3)cc2-c2nc(N)[nH]c(=O)c2C#N)cc1", "growth": "94.3%"},
      {"smiles": "COc1ccc(-c2cc(-c3ccc(Cl)cc3)nc(SCCCC(=O)NO)n2)cc1", "growth": "24.5%"},
      {"smiles": "COc1ccc(-c2nn(-c3cccc(Cl)c3)cc2-c2c(C#N)c(=O)n3[nH]c(-c4ccccc4)nc3c2C#N)cc1", "growth": "106%"},
      {"smiles": "Cc1ccc(-n2c(C)nn3c(=O)c4c5c(sc4nc23)CN(C)CC5)cc1", "growth": "98.8%"},
      {"smiles": "CCn1c(CSc2nc3ccccc3c(=O)n2CCc2ccccc2)n[nH]c1=S", "growth": "91.9%"},
      {"smiles": "COc1cc2cc(Oc3ccc(NC(=O)Nc4ccc(Cl)c(Cl)c4)cc3)c(C)nc2cc1OC", "growth": "53%"},
      {"smiles": "CCOC(=O)c1sc2ncnc(Nc3ccc4c(cnn4C(=O)Nc4ccc(C)c(Cl)c4)c3)c2c1C", "growth": "110%"},
      {"smiles": "CN1CCc2c(sc3nc4n(-c5ccc(Cl)cc5)c(=O)[nH]n4c(=O)c23)C1", "growth": "115%"},
      {"smiles": "COc1cc2c3c(n(C4CCN(C)CC4)c(=O)c2cc1OC)-c1cc2c(cc1C3=O)OCO2", "growth": "138%"},
      {"smiles": "CCOC(=O)CSc1nc(-c2cc(OC)ccc2OC)cc(-c2ccc(OC)cc2)c1C#N", "growth": "97.3%"},
      {"smiles": "CC(C)N(CCOc1ccc(-c2nc3sccn3c2-c2ccnc(S(C)(=O)=O)n2)cc1)C(C)C", "growth": "104%"},
      {"smiles": "N#Cc1ccc(C(=O)CSc2nccc(Nc3ccc(C(=O)O)cc3)n2)cc1", "growth": "102%"},
      {"smiles": "O=C(CNc1nnc(-c2cccnc2SCc2ccccc2)s1)Nc1nc(Cl)cc(Cl)n1", "growth": "109%"},
      {"smiles": "COc1ccc(N(C)c2ncnc3occ(C)c23)cc1", "growth": "28.1%"},
      {"smiles": "COC(=O)C1OC1c1cc([N+](=O)[O-])ccc1OC", "note": "(stereo not given)", "growth": "105%"},
      {"smiles": "N#Cc1c(-c2ccc(Cl)cc2)cc(-c2cc(O)ccc2O)nc1N", "growth": "86.6%"},
      {"smiles": "CN(C)CCN(Cc1ccccc1)c1ccc2ccccc2n1", "growth": "95%"},
      {"smiles": "COC(=O)c1c[nH]c2cc(OC(C)C)c(OC(C)C)cc2c1=O", "growth": "106%"},
      {"smiles": "C=C/C(C)=C/C[C@]1(C)[C@H](C)[C@@H](OC(=O)CCC)[C@H](O)[C@@]23C(=C[C@H](OC)C[C@@H]12)[C@@H](OC(=O)CCC)O[C@H]3OC(C)=O", "growth": "-41.3% (active)"},
      {"smiles": "O=C(Nc1cc([N+](=O)[O-])c2[nH]c(=O)c3ccccc3c2c1)C(F)(F)F", "growth": "104%"},
      {"smiles": "Nc1nc(Cl)nc2c1ncn2C1O[C@H](CO)[C@@H](O)[C@@H]1F", "note": "(stereo not given in full)", "growth": "47.4%"},
      {"smiles": "C#CC(C)(O)[C@@H]1C[C@H](CC(=O)O)C1(C)C", "note": "(stereo not given in full)", "growth": "102%"},
      {"smiles": "COc1ccc(-c2nn(-c3cccc(Cl)c3)cc2/C=C2\\NC(=S)N(c3ccc(Cl)cc3)C2=O)cc1", "growth": "53.7%"},
      {"smiles": "COc1ccc2c(c1)OC(N)=C(C#N)C2c1cc(OC)c(OC)c(OC)c1", "note": "(stereo not given)", "growth": "39.3%"},
      {"smiles": "IC(I)I", "growth": "94.1%"}
    ]}
  ]
}
